Only some compounds are listed: those with a hit (about 6.5% of all), similar ones and a draw of the others.
FMDV inh: High Throughput Screening for Foot and Mouth Disease Virus Antivirals | FMDV antiviral cell-based qHTS | Potency, µM (series often up to 57.9 µM), for inactives: at the top dose activity change, negative = inhibition, actives largely listed as inhibitors | hit rate 1.2% among 410,000 | AID 1159524, 2015; calls by dose curve; tested in HEK293T cells; also: read-out not given here; potency is read from the fitted curve at half-maximal effect; nearly all actives have a fitted effect of over 45% in size
Marburg entry inh: qHTS for inhibitors of binding or entry into cells for Marburg Virus | Potency, µM (top dose mostly 37.8 µM), for the others: at the top dose activity change, negative = inhibition, most hits filed as inhibitors | Marburg virus pseudotyped entry inhibition, cell reporter | AID 540276, 2011 | hit rate 1.8% among 300,000; calls by dose curve; tested in HEK293 cells; also: potency is read from the fitted curve at half-maximal effect
Lassa entry inh: qHTS for Inhibitors of binding or entry into cells for Lassa Virus; hit rate 1.2% among 300,000; Potency, µM (highest dose often 37.9 µM), inactives show top-dose activity change, negative = inhibition, actives largely listed as inhibitors; Lassa virus pseudotype entry inhibition, cell reporter; calls by dose curve; tested in HEK293 cells; also: potency is read from the fitted curve at half-maximal effect; nearly all actives have a fitted effect of over 50% in size
VACV mCherry inh: qHTS for Stage-Specific Inhibitors of Vaccinia Orthopoxvirus: mCherry Reporter Primary qHTS; Potency, µM (titrated, usually from 36.5 µM), inactives show at the top dose activity change, negative = inhibition, actives largely listed as inhibitors; Vaccinia virus mCherry reporter infection, fluorescence; hit rate 0.63% among 310,000; calls by dose curve; tested in A549 cells; also: potency is read from the fitted curve at half-maximal effect; nearly all actives have a fitted effect of over 35% in size
VACV Venus inh: qHTS for Stage-Specific Inhibitors of Vaccinia Orthopoxvirus: Venus Reporter Primary qHTS. Vaccinia virus Venus reporter expression, fluorescence. Potency, µM (doses to about 36.5 µM), without a hit: top-dose activity change, negative = inhibition, hits mostly inhibitors. hit rate 0.46% among 330,000. AID 720580, 2013; calls by dose curve; tested in A549 cells; also: potency is read from the fitted curve at half-maximal effect; nearly all actives have a fitted effect of over 30% in size
HCMV inh: qHTS Assay for inhibitors of the human cytomegalovirus (HCMV). activity change, negative = inhibition, % at 57.5 µM. HFF cells, HCMV-luciferase reporter, 72 h; stronger effect = lower value. AID 1259415, 2018. hit rate 4.5% among 410,000; in the data active = activity change below about -60%; inconclusive = no clear call, values can overlap the other calls; inactive = above about -39%
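Two-dose cell screen: HFF monolayers treated with compounds and infected with luciferase-expressing HCMV at 1 PFU/cell, 72 h at 37C, then lysed for luciferase measurement.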
* hit, by the source's call; i = inactive; ? = inconclusive; / = not tested or not shown; ! = repeats disagree; [ ] = dose if it differs, or a comment. % is scaled to controls: 0 for no effect and ±100 for the full control effect.

SMILES	FMDV inh	Marburg entry inh	Lassa entry inh	VACV mCherry inh	VACV Venus inh	HCMV inh
COc1cc(/C=C/C(=O)c2c(O)cc(C)oc2=O)cc(OC)c1O	14.1µM*	-19.8%	-0.4%	67.9%	58.6%	-67.5*
O=c1[nH][nH]c2c(N=Cc3ccccc3O)ccc(F)c12	-21.1%	?	?	-16.9%	-1.9%	/
Cc1ccccc1NS(=O)(=O)c1ccc(S(=O)(=O)N2CCCC2)cc1	?	/	/	-1.1%	-7.6%	-12.8
O=C(CN1CCN(S(=O)(=O)N2CCOCC2)CC1)Nc1cc(Cl)ccc1Cl	28.2µM*	?	/	10.4%	0.2%	-1.9
Cc1cccc(NC(=O)COc2coc(CN3CCN(c4ccccc4)CC3)cc2=O)c1C	?	-23.4%	?	i	-11.0%	-61.0*
Cc1ncc2c(c1CNC(=O)/C=C/c1cccs1)CCN(C(=O)C1CCCO1)C2 (centres undefined)	-16.5%	/	/	-0.7%	-1.5%	/
CCOC(=O)C1=C(N)n2c(s/c(=C/c3ccco3)c2=O)=C(C(=O)OCC)C1c1ccco1 (centres undefined)	/	-18.2%	/	/	/	/
C[C@@H]1C[C@H]2[C@@H]3CCC4=CC(=O)C=C[C@]4(C)[C@@]3(Cl)[C@@H](O)C[C@]2(C)[C@@]1(OC(=O)c1ccco1)C(=O)CCl	?	/	/	?	?	-73.5*
CCCOc1cc(C)nc(-c2ccccc2O)n1	5.0%	3.5%	6.5%	/	-4.7%	-64.7*
CC(C)[C@H]1COCCS(=O)(=O)N1Cc1cccc(Cl)c1	-8.6%	/	/	-14.5%	-24.1%	-18.4
CCOC(=O)c1cnc2c(F)ccc(F)c2c1Sc1ccccc1	-23.6%	?	3.4%[46.1 µM]	i	-4.9%	26.8
Cc1nc(N2CCCCC2)sc1C(=O)c1cccc([N+](=O)[O-])c1	-13.0%	-6.9%[46.1 µM]	-23.3%	-25.6%	-20.6%	-72.6*
CNc1nc2cnc(Nc3ccc(C(F)(F)F)cc3)cc2n1-c1cc(OC)c(OC)c(OC)c1	/	/	/	/	/	-13.8
Cc1ccc(-c2ccnc(-n3ncc(C(=O)NCCN4CCOCC4)c3C3CC3)n2)o1	-21.0%	/	/	i	-18.5%	/
CC(C)NC(=O)Nc1ccc(Br)cc1Cl	-22.6%	7.2%[46.1 µM]	?	i	-3.4%	-61.2*
CCOc1ccc(CC(=O)Nc2nnc3n2CCS3)cc1	16.5%	/	-9.3%[46.1 µM]	-3.3%	2.8%	-60.7*
Nc1nc(Nc2ccccc2)sc1C(=O)c1ccccc1	53.1%	-16.2%[46.1 µM]	?	?	28.2µM*	-88.3*
Cc1sc2c(c1C)c(=O)n(CCc1ccccc1)c(=O)n2Cc1ccc(F)cc1	?	-1.7%[46.1 µM]	3.9%[46.1 µM]	-3.8%	3.6%	-7.1
CC(C)c1nc2cccnc2n1C1CCN(C(=O)Cn2cccn2)CC1	-12.0%	/	/	-10.3%	4.0%	/
O=C(c1ccco1)N1CCN(C(=O)c2ccc(CS(=O)c3cccc(Cl)c3)o2)CC1 (centres undefined)	-5.9%	/	/	-7.9%[7.34 µM]	5.4%[7.34 µM]	-8.5
OCCN(CCO)CC(O)COc1ccc(C23CC4CC(CC(C4)C2)C3)cc1 (centres undefined)	0.0%	?	?	-1.5%	-22.0%	-62.0*
CCOC(=O)c1ccc(NC(=O)c2ccc3c(c2)C(=O)N(CC2CCCO2)C3=O)cc1 (centres undefined)	28.2µM*	26.2%	-3.7%	-3.2%	-4.2%	-16.4
C/C=C/c1cccc(-c2nc(C(=O)N3CCCCC3)cc3c2[C@@H](CCO)N(C(=O)NC(C)C)C3)c1	-16.9%	/	/	-7.9%	-1.1%	14.0
Cc1cn2c(=O)cc(COC(=O)c3cccc(NC(=O)COc4ccc(Cl)cc4)c3)nc2s1	-2.2%	/	?	-14.9%	-15.1%	3.2
COC(=O)c1c(NC(=O)CCS(=O)(=O)c2ccccc2)sc2c1CCN(C)C2	-8.5%	-3.4%	-0.3%	?	?	-90.1*
CSc1oc(-c2ccc(F)cc2)nc1S(=O)(=O)c1ccc(F)cc1	-24.4%	/	/	i	-9.8%	?
CC(=O)[C@]1(O)Cc2c(O)c3c(c(O)c2[C@@H](O[C@H]2C[C@H](N)[C@H](O)[C@H](C)O2)C1)C(=O)c1c(O)cccc1C3=O	/	0.056µM*	0.158µM*	/	/	/
CCc1cc(C(=O)N(C)CC(=O)Nc2c(Cl)cccc2Cl)sc1C	-18.6%	?	8.91µM*	i	-10.5%	-67.0*
